{
  "source": "PubChem BioAssay AID2284133",
  "about": "(EPA ToxCast)",
  "note": "The source made the active and inactive calls. The calls were made as follows: active = hit-call score of the fitted dose curve at least 0.9, where 1 is the maximum; inactive = score below 0.9.",
  "data": [
    {"target": "human MARK1 CAMK Kinase, MARK1 (gene 4139) (UniProt Q9P0L2)", "sequence (Q9P0L2 whole entry, looked up)": "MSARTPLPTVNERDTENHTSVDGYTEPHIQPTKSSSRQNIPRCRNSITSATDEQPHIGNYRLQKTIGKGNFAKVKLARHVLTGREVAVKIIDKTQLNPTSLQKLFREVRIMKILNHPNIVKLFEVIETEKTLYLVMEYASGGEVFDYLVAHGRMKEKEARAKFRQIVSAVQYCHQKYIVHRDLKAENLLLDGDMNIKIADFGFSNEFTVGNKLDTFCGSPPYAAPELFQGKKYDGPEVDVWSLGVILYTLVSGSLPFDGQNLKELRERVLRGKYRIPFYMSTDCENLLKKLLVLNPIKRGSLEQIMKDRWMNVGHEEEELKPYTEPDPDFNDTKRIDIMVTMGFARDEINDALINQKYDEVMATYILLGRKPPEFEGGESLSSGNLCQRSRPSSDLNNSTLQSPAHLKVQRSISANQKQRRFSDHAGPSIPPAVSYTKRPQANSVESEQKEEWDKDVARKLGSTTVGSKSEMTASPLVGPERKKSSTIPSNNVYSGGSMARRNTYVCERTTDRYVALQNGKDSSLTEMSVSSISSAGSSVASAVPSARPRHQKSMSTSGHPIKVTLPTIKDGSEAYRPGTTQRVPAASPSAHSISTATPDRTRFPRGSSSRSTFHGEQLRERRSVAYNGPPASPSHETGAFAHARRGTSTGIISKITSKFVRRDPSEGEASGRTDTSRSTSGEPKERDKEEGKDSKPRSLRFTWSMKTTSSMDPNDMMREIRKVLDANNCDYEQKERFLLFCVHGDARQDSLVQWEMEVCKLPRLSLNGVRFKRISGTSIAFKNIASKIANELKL", "test": "ERF_FR_ENZ_hMARK1: Eurofins (ERF) Enzymatic Radiometric [Km ATP] KinaseProfiler LeadHunter Assay for human MARK1 CAMK Kinase", "description": "ERF_FR_ENZ_hMARK1 is a biochemical, single-readout assay that uses extracted gene-proteins in a cell-free assay. Measurements were taken 0.5 hour after chemical dosing in a 96-well plate. See MARK1 Human CAMK Kinase Enzymatic LANCE Assay [Km ATP], Cerep.ERF_FR_ENZ_hMARK1 is an assay component calculated from the ERF_FR_ENZ_hMARK1 assay. It is designed to measure enzyme activity using a type of enzyme reporter as detected by fluorescence intensity with LANCE technology.Data from the assay component ERF_FR_ENZ_hMARK1 was analyzed at the assay endpoint, ERF_FR_ENZ_hMARK1, in the positive analysis fitting direction relative to DMSO as the negative control and baseline of activity. Using a type of enzyme reporter, loss-of-signal activity can be used to understand changes in enzymatic activity as they relate to gene MARK1. To generalize the intended target to other relatable targets, this assay endpoint is annotated to the kinase intended target family, where the subfamily is serine/threonine kinase.\n[…] is incubated with 50 mM Na-b-glycerophosphate pH 7.5, 0.1 mM EGTA, 30 uM […], 10 mM MgAcetate and [gamma-33P]-ATP (specific activity and concentration as required). The reaction is initiated by the […] addition of the Mg/ATP mix. After incubation for 40 minutes at room temperature, the reaction is stopped by the addition of phosphoric acid to a concentration of 0.5%. […]", "values": [
      {"compound": "O=C(/C=C/c1ccc(O)cc1)CC(=O)/C=C/c1ccc(O)cc1", "outcome": "inactive"}
    ]}
  ]
}
